# AMA1 RON2 block: qHTS for Inhibitors of AMA1-RON; Towards Development of Antimalarial Drug Lead: Primary Screen | AID 720542, 2013 | hit rate 0.2% among 360,000 | AlphaScreen AMA1-biotinylated RON2 peptide binding | Potency, µM (titrated, usually from 58.2 µM), for the others: top-dose activity change, negative = inhibition, actives largely listed as inhibitors; active = well fitted inhibition curve with a large enough effect; inconclusive = small, poorly fitted or top-dose-only effect; inactive = no such curve, though single readings can be large or run the other way;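 also: potency is read from the fitted curve at half-maximal effect; 0% = vehicle wells and -100% = peptide control; nearly all actives have a fitted effect of over 45% in size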
#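 AMA1 (3D7) with his tag at 25 nM final met compounds first, then biotinylated RON2 peptide at 25 nM; detection used donor plus acceptor beads, 10 µg/mL apiece, read by AlphaScreen after 30 min at room temperature.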
# Marburg entry inh: qHTS for inhibitors of binding or entry into cells for Marburg Virus. hit rate 1.8% among 300,000. Marburg virus pseudotyped entry inhibition, cell reporter. Potency, µM (series often up to 37.8 µM), for inactives: at the highest dose activity change, negative = inhibition, usual class: inhibitors. AID 540276, 2011; calls by dose curve; tested in HEK293 cells; also: potency is read from the fitted curve at half-maximal effect; % is scaled to controls: 0 for no effect and ±100 for the full control effect
# Lassa entry inh: qHTS for Inhibitors of binding or entry into cells for Lassa Virus; Lassa virus pseudotype entry inhibition, cell reporter; Potency, µM (series often up to 37.9 µM), for the others: top-dose activity change, negative = inhibition, most hits filed as inhibitors; hit rate 1.2% among 300,000; AID 540256, 2011; calls by dose curve; tested in HEK293 cells; also: potency is read from the fitted curve at half-maximal effect; % is scaled to controls: 0 for no effect and ±100 for the full control effect; nearly all actives have a fitted effect of over 50% in size
# Shiga inhibitor: A qHTS for Small Molecule Inhibitors of Shiga Toxin; Vero cells, Shiga toxin protein synthesis inhibition reporter; inhibition, % at 38.7 µM; hit rate 9.2% among 290,000; in the data active = inhibition mostly above about 28%, no sharp cut-off; inactive = mostly below about 43%; also: 0% is about no effect
# CHX counter: Cycloheximide Counterscreen for Small Molecule Inhibitors of Shiga Toxin | hit rate 12% among 300,000 | cell reporter, cycloheximide protein synthesis inhibition counterscreen | max response, %; in the data active = max response mostly above about 13%, no sharp cut-off; inactive = mostly below about 14%; also: read at 38.3 µM for the half of the compounds with a filed dose; 0% is about no effect
# Starred values were filed as active, the others as inactive; i = inactive; ? = inconclusive; · = not tested or not shown; [ ] = another dose, or the depositor's remark. The entries come from a sample that favours hits as a whole.
SMILES,AMA1 RON2 block,Marburg entry inh,Lassa entry inh,Shiga inhibitor,CHX counter
CCC(C)(C)n1nnnc1C(c1ccccc1OC)N1CCN(C(=O)c2ccco2)CC1 (stereo not given),-3.8%,2.4%[46.1 µM],-1.3%,40.7,11.2*
O=C(COc1ccc(Cl)cc1Cl)N1CCCCCC1,2.6%,16.2%,18.2%,21.8,27.9
CC(=O)c1ccc(NC(=O)Cn2c(=O)oc3cc(S(=O)(=O)N4CCCCC4)ccc32)cc1,·,29.9%[46.1 µM],·,·,·
COC(=O)c1ccc2nc(NC(=O)COC(=O)CSc3nc(C)cc(C)n3)sc2c1,-2.4%[11.6 µM],-0.2%,10.9%,64.9*,31.2*
Cc1ccn2c(-c3csc(NCc4ccco4)n3)c(C)nc2c1,-27.1%,0.2%,0.1%,54.8,2.2
Nc1nc(N)nc(-c2cccc(Br)c2)n1,-22.5%,?,16.1%,·,·
COc1ccc(C)cc1S(=O)(=O)Nc1cccc(-c2ccc(N3CCC(C)CC3)nn2)c1,·,·,28.8%[46.1 µM],·,·
COc1ccc([C@]23Cc4c(ccc5ccccc45)C(O2)C2=C(CCCC2=O)O3)cc1,·,·,·,i,6.4
COc1ccccc1NS(=O)(=O)c1cccc(C(=O)N2CCN(C(=O)c3ccco3)CC2)c1,-7.6%,·,·,·,·
Cc1ccc(C(=O)NC(C)c2nnc(SCC(=O)NC3CCCC3)n2C)cc1 (stereo not given),16.9%,10.7%,9.8%,-5.0,-2.5
CCCc1ccc(OCc2ccc(C(=O)N3CCN(c4ccccn4)CC3)o2)c(OC)c1,-19.7%,23.1µM*,32.5%[14.3 µM],27.8,35.8*
COc1cccc(NC(=O)[C@H](Cc2ccccc2)NC(=O)[C@@H]2Cc3ccccc3CN2)c1,65.4%,·,·,41.4,25.7*
COc1ccc(C2=Nn3c(nnc3-c3ccccc3C)SC2)cc1,·,·,·,-3.9,-2.9
Cc1ccc(NC(=O)c2cccnc2C(=O)O)nc1,?,-2.7%[46.1 µM],?,3.6,-2.7
COc1cc(OC)cc(-c2ncc3ccccn23)c1,?,-14.8%,-21.9%,16.6,11.0
CC(=O)c1cccc(Nc2ccc(Br)cc2)c1,17.4%,·,·,·,·
O=c1cc(NCCc2ccccc2)c2ccccc2o1,10.3%,-23.5%[46.1 µM],·,42.2*,24.1*
COc1cc(C=O)ccc1OCc1ccncc1,14.9%,·,·,-4.3,-1.5
Cn1cc(CN2CCN(c3ccccc3)CC2)c2ccccc21,-7.5%,14.6µM*,-18.0%,-20.5,-2.2
O=C1NC(=O)C2(Cc3ccccc3N3CCCC32)C(=O)N1Cc1ccccc1 (stereo not given),-17.6%,-0.5%,-1.7%,-6.9,-2.9
Cc1ccc(/C=N\NC(=O)C2CC(=O)N(c3ccccc3)C2)o1 (stereo not given),24.8%,-2.4%[46.1 µM],-8.5%,25.3,24.4*
COc1ccc(N2CCN(C(=O)c3ccc4[nH]c(C)c(C)c4c3)CC2)cc1,-21.9%,·,·,-3.4,-1.1
CCCCn1c(O)c(N=NC(=O)c2ccco2)c2ccccc21,-7.5%,?,?,86.0*,65.9*
Cc1coc2cc3oc(=O)c(CCC(=O)NCCCN4CCOCC4)c(C)c3cc12,-1.5%,·,·,3.7,-1.2
CCOCCN1CCN(c2c(CC)c(C)nc3cc(-c4cc(OC)cc(OC)c4)nn23)CC1,-0.5%,?,?,14.5,0.5
SMILES,AMA1 RON2 block,Marburg entry inh,Lassa entry inh,Shiga inhibitor,CHX counter
O=C(Oc1ccccc1C(=O)Nc1ccccc1)c1ccc(Br)c([N+](=O)[O-])c1,-2.5%,?,-0.4%,25.7*,50.4*
O=C(O)c1ccc(N/N=C/c2ccc(F)c(F)c2)cc1,-6.9%,7.08µM*,6.31µM*,35.0,15.4*
C=CCc1ccc(OCC(O)CN2CCN(c3ccccc3OC)CC2)c(OC)c1 (stereo not given),-8.3%,·,·,12.4,-3.0
Cc1ccc2nc(NC(=O)COC(=O)CSc3nc(C)cc(C)n3)sc2c1,-4.0%,13.2%,?,78.0*,40.5*
CC(=O)c1ccc(NC(=O)c2sc3nc(N4CCOCC4)c4c(c3c2N)CCCC4)cc1,0.0%,·,·,64.8*,20.6*
CCN(CC)S(=O)(=O)c1ccc(Oc2ccc(S(=O)(=O)N(CC)CC)cc2)cc1,16.4%,?,14.6µM*,-7.9,-2.9
NCC12CC3CC(C1)CC(CN)(C3)C2,23.9%,18.3µM*,-11.8%,-11.6,-10.0
Cc1nn(C(C)C)c(C)c1CN1CCCC(C(=O)c2cccc(OC(C)C)c2)C1 (stereo not given),13.3%,12.6µM*,?,-7.3,-2.6
Cc1ccc(Nc2nnc(SCC(=O)Nc3cccnc3Cl)s2)cc1C,32.1%,?,?,51.8*,27.1*
CCCCN1CCC(n2c(=O)[nH]c3ccccc32)CC1,·,?,-8.4%,·,·
COCCCNC(=O)Cn1c(=O)n(-c2cccc(C)c2)c(=O)c2c1c1cc(C)ccc1n2C,·,·,3.9%[46.1 µM],·,·
COCc1nnc(NC(=O)c2cc3ccccc3o2)s1,-4.2%,?,?,58.1*,17.5*
O=C(Nc1cccnc1)OC1CCCC1,-2.1%,?,7.4%,39.5,22.1*
COc1ccc(-c2nc(SCC(=O)Nc3cc(C)on3)n[nH]2)cc1,-1.0%,4.6%,?,28.7,2.8
CCc1ccc(NC(=O)CCNC(=O)N2C[C@H]3C[C@@H](C2)c2cccc(=O)n2C3)cc1,5.7%,·,·,30.6*,27.2*
COCCN(C(=O)Cc1cccs1)C(C(=O)NCc1ccc(OC)cc1)c1ccc(OC)cc1 (stereo not given),2.7%,0.1%,?,10.0,-2.0
O=C1C(=O)c2ccccc2C(O)=C1c1ccccc1F,-1.6%,-14.3%,3.9%,3.0,-6.6
O=C(CNC(=O)c1ccccc1)N/N=C/c1ccc([N+](=O)[O-])o1,0.7%,-38.3%,-23.7%,0.8,9.7
C/C(=N/NC(=O)CNS(=O)(=O)c1ccccc1)c1ccc(Br)cc1,7.7%,-7.5%,2.8%,-4.2,1.1
Cc1nc(-c2ccccn2)sc1C(=O)O,17.9%,?,11.0%,18.2,3.6
O=C(NNc1nc2ccccc2s1)Nc1ccccc1,-11.0%[2.32 µM],?,?,28.8*,37.0*
COc1ccc(/C=C/c2noc(-c3ccccc3O)n2)cc1,-12.1%[11.6 µM],?,11.2µM*,82.6*,56.2*
COc1cc(/C=N/NC(=S)Nc2cccc(C(=O)O)c2)ccc1O,94.7%,?,?,24.3,12.1*
COc1cc(CNc2ncnc3c2[nH]c2ccc(C)cc23)cc(OC)c1,-7.7%,·,·,-3.2,-0.9
COC(=O)N/N=C/c1ccc(OS(=O)(=O)c2ccc(C)cc2)c(OC)c1,-4.3%,6.2%[46.1 µM],7.94µM*,20.5,-6.3
CCOc1ccc(S(=O)(=O)NCC(c2ccc(N(C)C)cc2)N2CCCC2)cc1 (stereo not given),·,·,-1.6%[46.1 µM],·,·
CCC(=O)c1ccc(OCc2ccc(C(=O)OC)o2)c(OC)c1,-4.0%,11.3%,14.1%,52.2,28.2*
Cc1cc(=O)[nH]c(SCC(=O)N2CCCc3ccccc32)n1,-10.5%,17.0%,15.4%,14.5,-3.1
CCOc1cc(S(=O)(=O)N(Cc2ccccc2)Cc2ccccc2)c(OCC)cc1-n1cnnn1,-1.9%,20.6µM*,-52.8%[14.3 µM],-10.5,-2.1
Cc1nc2ccc3nc(NC(=O)c4ccco4)sc3c2s1,32.6%,?,12.4%,·,·
